The values that follow come from publication PMC5540273 (PLoS ONE, 2017).
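Further: KINOMEscan kinase panel screen.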

The first experiment has as its system FGFR4. To be noted: concentration: 1 μM, replicates: in singlicate; n = 1.
For the compound `Nc1ncnc2c1ncn2-c1ccc(Cl)cc1` [AH2635], the “%Inh” value is reported as 0%.
Still for that read-out and setting: as for `Nc1nc(-c2ccccc2F)c(-c2ccnc3ccccc23)s1` [GW560459], the figure is 75%; as for `COc1cc2ncn(-c3cc(OCc4ccc(S(C)(=O)=O)cc4)c(C(N)=O)s3)c2cc1OC` [GW869979], 0%.
In the case of `CCC(=O)c1c(-c2ccccc2)c2cc(Cl)ccc2c(=O)n1Cc1cc(C(=O)NC2CC2)n(C)n1`, the “%Inh” value came to 0%.
Same read-out and setting: as for `Nc1n[nH]c2nnc(-c3ccccc3)c(-c3ccccc3)c12` [GW554060], the figure is 1%; as for `OCCCNc1nccc(-c2c(-c3cccc(C(F)(F)F)c3)nn3cc(C(F)(F)F)ccc23)n1` [GW630813], 0%.
The same measure, in the same setting: the same measure for `O=C(NCCNc1ccnc(Nc2ccc(F)cc2)n1)Nc1ccc2c(c1)OCO2` [GSK1379882]: 0%.
Still for that read-out and setting: as for `CCC(=O)c1c(-c2ccccc2)c2cc(Cl)ccc2c(=O)n1Cc1cc(S(C)(=O)=O)n(CCC(C)(C)O)n1`, the figure is 8%; as for `FC(F)(F)c1ccc(-c2ncn(CCCN3CCOCC3)c2-c2ccncc2)cc1` [SB-217780], 1%.
Take `COC(=O)c1c(-c2ccccc2)c2cc(Br)ccc2c(=O)n1Cc1ccc(S(C)(=O)=O)cc1`: the “%Inh” value was 0%.
Same read-out and setting: the same measure for `CCCNC(=O)Nc1ccc(Oc2ncnc3ccn(C)c23)cc1`: 0%; for `CCn1c(-c2ccoc2)nc2cnccc21` [SB-733887]: 20%; for `CCn1c(-c2nonc2N)nc2ccccc21` [SB-693162/GW549034]: 0%.
Still for that read-out and setting: as for `Cc1nc(N(C)[C@H]2CN(C(=O)CC#N)CC[C@H]2C)c2cc[nH]c2n1`, the figure is 0%; as for `CCC(=O)c1c(-c2ccccc2)c2cc(Cl)ccc2c(=O)n1Cc1ccc(C(=O)O)cc1`, 0%; as for `COc1ccc(Nc2nccc(N3CCC(NS(=O)(=O)c4ccc(NC(C)=O)cc4)C3)n2)cc1` (centres unmarked) [GSK1379729], 98.5%.
Same read-out and setting: the same measure for `CCc1nc(-c2cccc(C)c2)c(-c2ccncc2)s1`: 0%; for `COc1cc(Nc2ccnc3ccc(C(F)(F)F)cc23)cc(OC)c1OC` [GW577382]: 11%.
In the case of `COc1ccc(-c2cc3c(C)nc(N)nc3n([C@H]3CC[C@H](O)CC3)c2=O)cn1`, the “%Inh” value stood at 0%.
Same read-out and setting: as for `Cc1ccc(-c2ccc3c(ccc4sc5c(c43)NC[C@@H](C)N=C5N(C)C)n2)cn1`, the figure is 0%; as for `Cc1nnc(-c2ccc(C)c(-c3ccc(C(=O)O)cc3)c2)o1` [GW608005], 0%.
Still for that read-out and setting: as for `COC(=O)c1c(-c2ccccc2)c2cc(C)ccc2c(=O)n1Cc1ccccc1`, the figure is 0%; as for `COc1cccc(C2=C(Nc3cccc(C(=O)O)c3)C(=O)NC2=O)c1` [SB-390770], 14%; as for `Fc1cccc(CSc2nnc(-c3ccc4c(c3)CCO4)o2)c1`, 6%.
As to `Cc1cccc(-c2cc(-c3c[nH]nc3-c3ccccn3)ccn2)c1` [GW679395], the “%Inh” value worked out at 4%.
Same read-out and setting: the same measure for `CN(C)c1cc(-c2ccc3c(N)n[nH]c3c2)nc(N)n1` [GSK2219329]: 0%; for `Cn1c(=O)c(F)c(Nc2ccc(I)cc2F)c2c(=O)n(OC[C@H](O)CO)cnc21`: 12%; for `Cc1nnc(-c2ccc3ncn(-c4ccc(S(C)=O)cc4)c3c2)o1` (centres unmarked): 12%.
As to `CCC(=O)c1c(-c2ccccc2)c2cc(Cl)ccc2c(=O)n1Cc1cc(S(C)(=O)=O)n(CC(N)=O)n1`, the “%Inh” value was determined as 0%.
The same measure, in the same setting: the same measure for `COc1cccc(-n2cnc3c(N)ncnc32)c1` [SKF-97416]: 0%; for `CCCC(=O)Nc1n[nH]c2ncc(-c3cccc4ccccc34)cc12` [SB-642057]: 19%.
Still for that read-out and setting: as for `CN1C(=O)C(Nc2cc(Cl)c(O)c(Cl)c2)=C(c2ccc(Cl)cc2)C1=O` [SB-404321], the figure is 0%; as for `Nc1nccc2scc(-c3ccc4c(c3)CCN4C(=O)Cc3ccccc3)c12` [GSK2576924], 7%; as for `CCc1ccc(-c2ccc3c(c2)-c2nn(C)cc2S(=O)(=O)N3C)cc1`, 0%.
The same measure, in the same setting: as for `O=C(NCc1cccs1)c1cc(C(=O)c2c(Cl)cccc2Cl)c[nH]1` [GW823670], the figure is 0%; as for `COC(=O)c1c(-c2ccccc2)c2cc(Br)ccc2c(=O)n1Cc1ccc(NC(=O)CCC(=O)O)cc1`, 0%.
With `COc1ccc(CNC(=O)NC2CCN(c3ccnc(Nc4ccc(F)cc4)n3)C2)cc1` (centres unmarked) [GSK1379706], the “%Inh” value was determined as 15%.

Another experiment concerns FGR. To be noted: concentration: 1 μM, replicates: in singlicate; n = 1.
Turning to `Nc1ncnc2c1ncn2-c1ccc(Cl)cc1` [AH2635], the “%Inh” value was determined as 18%.
Regarding `Nc1nc(-c2ccccc2F)c(-c2ccnc3ccccc23)s1` [GW560459], the “%Inh” value is 7%.
Same read-out and setting: as for `COc1cc2ncn(-c3cc(OCc4ccc(S(C)(=O)=O)cc4)c(C(N)=O)s3)c2cc1OC` [GW869979], the figure is 0%; as for `CCC(=O)c1c(-c2ccccc2)c2cc(Cl)ccc2c(=O)n1Cc1cc(C(=O)NC2CC2)n(C)n1`, 20%; as for `Nc1n[nH]c2nnc(-c3ccccc3)c(-c3ccccc3)c12` [GW554060], 7%.
Same read-out and setting: the same measure for `OCCCNc1nccc(-c2c(-c3cccc(C(F)(F)F)c3)nn3cc(C(F)(F)F)ccc23)n1` [GW630813]: 16%; for `O=C(NCCNc1ccnc(Nc2ccc(F)cc2)n1)Nc1ccc2c(c1)OCO2` [GSK1379882]: 0%; for `CCC(=O)c1c(-c2ccccc2)c2cc(Cl)ccc2c(=O)n1Cc1cc(S(C)(=O)=O)n(CCC(C)(C)O)n1`: 11%.
Same read-out and setting: as for `FC(F)(F)c1ccc(-c2ncn(CCCN3CCOCC3)c2-c2ccncc2)cc1` [SB-217780], the figure is 11%.
As for `COC(=O)c1c(-c2ccccc2)c2cc(Br)ccc2c(=O)n1Cc1ccc(S(C)(=O)=O)cc1`, the “%Inh” value was found to be 13%.
Consider `CCCNC(=O)Nc1ccc(Oc2ncnc3ccn(C)c23)cc1`, for which the “%Inh” value worked out at 0%.
The same measure, in the same setting: as for `CCn1c(-c2ccoc2)nc2cnccc21` [SB-733887], the figure is 10%; as for `CCn1c(-c2nonc2N)nc2ccccc21` [SB-693162/GW549034], 0%; as for `Cc1nc(N(C)[C@H]2CN(C(=O)CC#N)CC[C@H]2C)c2cc[nH]c2n1`, 6%.
Same read-out and setting: as for `CCC(=O)c1c(-c2ccccc2)c2cc(Cl)ccc2c(=O)n1Cc1ccc(C(=O)O)cc1`, the figure is 0%; as for `COc1ccc(Nc2nccc(N3CCC(NS(=O)(=O)c4ccc(NC(C)=O)cc4)C3)n2)cc1` (centres unmarked) [GSK1379729], 26%; as for `CCc1nc(-c2cccc(C)c2)c(-c2ccncc2)s1`, 19%.
The same measure, in the same setting: as for `COc1cc(Nc2ccnc3ccc(C(F)(F)F)cc23)cc(OC)c1OC` [GW577382], the figure is 30%; as for `COc1ccc(-c2cc3c(C)nc(N)nc3n([C@H]3CC[C@H](O)CC3)c2=O)cn1`, 0%.
Take `Cc1ccc(-c2ccc3c(ccc4sc5c(c43)NC[C@@H](C)N=C5N(C)C)n2)cn1`: the “%Inh” value worked out at 1%.
Same read-out and setting: as for `Cc1nnc(-c2ccc(C)c(-c3ccc(C(=O)O)cc3)c2)o1` [GW608005], the figure is 12%; as for `COC(=O)c1c(-c2ccccc2)c2cc(C)ccc2c(=O)n1Cc1ccccc1`, 2%; as for `COc1cccc(C2=C(Nc3cccc(C(=O)O)c3)C(=O)NC2=O)c1` [SB-390770], 14%.
As for `Fc1cccc(CSc2nnc(-c3ccc4c(c3)CCO4)o2)c1`, the “%Inh” value is reported as 0%.
On the same count and under the same terms, as for `Cc1cccc(-c2cc(-c3c[nH]nc3-c3ccccn3)ccn2)c1` [GW679395], the figure is 36%.
Still for that read-out and setting: the same measure for `CN(C)c1cc(-c2ccc3c(N)n[nH]c3c2)nc(N)n1` [GSK2219329]: 19%.
The same measure, in the same setting: as for `Cn1c(=O)c(F)c(Nc2ccc(I)cc2F)c2c(=O)n(OC[C@H](O)CO)cnc21`, the figure is 32%; as for `Cc1nnc(-c2ccc3ncn(-c4ccc(S(C)=O)cc4)c3c2)o1` (centres unmarked), 18%; as for `CCC(=O)c1c(-c2ccccc2)c2cc(Cl)ccc2c(=O)n1Cc1cc(S(C)(=O)=O)n(CC(N)=O)n1`, 0%.
In the case of `COc1cccc(-n2cnc3c(N)ncnc32)c1` [SKF-97416], the “%Inh” value is reported as 0%.
The same measure, in the same setting: as for `CCCC(=O)Nc1n[nH]c2ncc(-c3cccc4ccccc34)cc12` [SB-642057], the figure is 10%; as for `CN1C(=O)C(Nc2cc(Cl)c(O)c(Cl)c2)=C(c2ccc(Cl)cc2)C1=O` [SB-404321], 0%; as for `Nc1nccc2scc(-c3ccc4c(c3)CCN4C(=O)Cc3ccccc3)c12` [GSK2576924], 22%.
The same measure, in the same setting: the same measure for `CCc1ccc(-c2ccc3c(c2)-c2nn(C)cc2S(=O)(=O)N3C)cc1`: 0%; for `O=C(NCc1cccs1)c1cc(C(=O)c2c(Cl)cccc2Cl)c[nH]1` [GW823670]: 7%; for `COC(=O)c1c(-c2ccccc2)c2cc(Br)ccc2c(=O)n1Cc1ccc(NC(=O)CCC(=O)O)cc1`: 8%.
On the same count and under the same terms, as for `COc1ccc(CNC(=O)NC2CCN(c3ccnc(Nc4ccc(F)cc4)n3)C2)cc1` (centres unmarked) [GSK1379706], the figure is 19%.
